# Source: the supplement of paper PMC11172423
# Unmarked numbers belong to inactive results.
# Columns and labels:
# [1] = test system: Falciformispora senegalensis CBS197.79; assay: growth relative to untreated control; higher = less inhibition, active = 20 or less
# How it was run: (§1)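 Hyphal fragments of M. mycetomatis MM55 or F. senegalensis CBS197.79 were suspended in colourless RPMI 1640 with L-glutamine and MOPS at 68–72% transmission at 660 nm. They were exposed in 96-well plates to compound at 100 or 25 µM for 7 days at 37 °C. Viability was read with MTS (2 h, 490 nm) or resazurin (600 nm). Growth is metabolic activity relative to the untreated growth control, both corrected with a medium-plus-dye blank.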
# [2] = test system: Madurella mycetomatis MM55; assay: as above
# How it was run: as §1
Compound,growth ([1]; 25 µM),growth ([1]; 100 µM),growth ([2]; 25 µM),growth ([2]; 100 µM)
CC(C)(C)Nc1ncc2nc(Nc3cccc(C(F)(F)F)c3)n(CC3CCNCC3)c2n1,92.9%,97.2%,–,–
Cn1ccnc1SCC(=O)Nc1ccc(C(=O)Nc2ncccc2O)cc1,87.2%,79.4%,–,–
CCN(CC)C(=O)/C(C#N)=C/c1cc(O)c(O)c([N+](=O)[O-])c1,99%,99.4%,–,–
Nc1nc(NC2CC2)c2ncn([C@H]3C=C[C@@H](CO)C3)c2n1,94.3%,107%,–,–
O=C(NCCN1CCCC1)c1ccc(Nc2nccc(-c3ccc(Cl)cc3)n2)cc1,83.6%,7.34% (active),–,–
C[C@H]1O[C@@H](O[C@H]2[C@@H](O)C[C@H](O[C@H]3[C@@H](O)C[C@H](O[C@H]4CC[C@@]5(C)[C@H](CC[C@@H]6[C@@H]5C[C@@H](O)[C@]5(C)[C@@H](C7=CC(=O)OC7)CC[C@]65O)C4)O[C@@H]3C)O[C@@H]2C)C[C@H](O)[C@@H]1O,99.5%,106%,–,–
Nc1nc(S)c2[nH]cnc2n1,106%,103%,–,–
CN(C)CCN1CCCN(c2ccnc3ccsc23)CC1,90.2%,99.7%,–,–
CCOc1ccc(-c2ccnc(Nc3cncc(OC)c3)n2)cc1C#N,100%,86.8%,–,–
CCN(CCO)CCCC(C)Nc1ccnc2cc(Cl)ccc12 (configuration not stated),109%,105%,–,–
C[C@H]1c2cccc(O)c2C(=O)C2=C(O)[C@]3(O)C(O)=C(C(N)=O)C(=O)[C@@H](N(C)C)[C@@H]3[C@@H](O)[C@@H]21,108%,108%,63.1%,91.7%
CC(C)(C)NCc1ccc(Nc2ccnc3cc(Cl)ccc23)cc1O,95.8%,17.1% (active),–,–
CC(CN1c2ccccc2Sc2ccccc21)N(C)C (configuration not stated),102%,12.8% (active),–,–
FC(F)(F)c1cc(Cl)cc(Nc2nc3cnc(NC4CCOCC4)nc3n2C2CCNCC2)c1,93.9%,79.8%,–,–
Cc1cccc(Nc2nccc(-c3cccc(C#N)c3)n2)c1,80.6%,89.8%,–,–
N=C(N)Nc1ccc(C(=O)Oc2ccc3cc(C(=N)N)ccc3c2)cc1,107%,66.5%,–,–
CCCCc1oc2ccccc2c1C(=O)c1cc(I)c(OCCN(CC)CC)c(I)c1,101%,104%,78.3%,87.6%
COC(=O)C1=C(C)NC(C)=C(C(=O)OCCN2CCN(C(c3ccccc3)c3ccccc3)CC2)C1c1cccc([N+](=O)[O-])c1 (configuration not stated),94%,99.1%,81.7%,86.7%
CCC(C)(C)n1nnnc1C(c1cc2ccc(C)cc2[nH]c1=O)N1CCN(c2ccccc2)CC1 (configuration not stated),86%,84.3%,76.6%,91.7%

Compound,growth ([1]; 25 µM),growth ([1]; 100 µM),growth ([2]; 25 µM),growth ([2]; 100 µM)
CO/C=C(/C(=O)OC)c1ccccc1COc1c(C)c(-c2ccc(C)cc2C)nn1C,46.5%,15% (active),6.33% (active),10.3% (active)
CC(C)(C)[S@@](=O)N1Cc2cc(C(=O)NCCc3ccncc3)nc(-c3cccc(-c4ccccc4)c3)c2[C@H]1CCO,82.6%,102%,–,–
O=C(Nc1ncccc1O)c1ccc(Cn2cccn2)cc1,87.3%,86.4%,93.2%,123%
CC(=O)c1nn(-c2c(Cl)cc(C(F)(F)F)cc2Cl)c(N)c1S(C)=O (configuration not stated),94.6%,83.2%,–,–
CC(C)(C)c1nn(-c2ccc(Cl)cc2)c2[nH]c(=O)c(CNCc3ccc4c(c3)OCO4)cc12,72.1%,66.3%,5.51% (active),6.74% (active)
CCN1CCN(C2CCN(C(=O)COc3ccc(-c4ccccc4F)cc3)CC2)CC1,99.8%,6% (active),–,–
CNC(=O)c1cc(Oc2ccc(NC(=O)Nc3ccc(Cl)c(C(F)(F)F)c3)cc2)ccn1,103%,94.4%,45.7%,35.1%
O=C1CN(C(=O)CCC2CCCC2)C(c2ccc(F)cc2)c2cc(Cl)ccc2N1 (configuration not stated),71.2%,74.3%,–,–
OCCN1CCc2nc(NCc3ccc(F)cc3F)nc(NC34CC(C3)C4)c2CC1,69.4%,19.8% (active),32.2%,5.18% (active)
Cn1c(O)nnc1Cn1ccc(C(F)(F)F)c(Oc2cc(Cl)cc(C#N)c2)c1=O,106%,106%,–,–
CCC(C)n1ncn(-c2ccc(N3CCN(c4ccc(OCC5COC(Cn6cncn6)(c6ccc(Cl)cc6Cl)O5)cc4)CC3)cc2)c1=O (configuration not stated),37.2%,81.1%,–,–
OB(O)O,90.6%,104%,98.7%,163%
N#Cc1ccc(-c2ccc3nc(Oc4ccc(C(F)(F)F)cn4)cn3c2)nc1,101%,109%,–,–
CC(Nc1ccc2c(c1)OCCCO2)C(=O)Nc1cc(C(F)(F)F)ccc1N1CCOCC1 (configuration not stated),87.5%,86.1%,–,–
Cc1cccnc1Nc1cn2cc(-c3cccc(OCC(F)(F)F)n3)ccc2n1,96.5%,86.9%,–,–
O=C(NC1(CO)CCOCC1)c1cc2ccc(C(F)(F)F)cc2[nH]1,89.7%,82.1%,83.9%,72.9%
COc1cc(N2CCN(C)CC2)ccc1Nc1nccc(-c2cn(C)c3cnccc23)n1,69.1%,75.1%,–,–
CN1CCN(c2ccc(C(=O)NCc3cnc(C#N)nc3NCC(C)(C)C)cc2)CC1,102%,18.9% (active),–,–
COc1ccc2c(c1)c(CC(=O)O)c(C)n2C(=O)c1ccc(Cl)cc1,111%,104%,–,–

Compound,growth ([1]; 25 µM),growth ([1]; 100 µM),growth ([2]; 25 µM),growth ([2]; 100 µM)
COC(=O)C1=C(C)NC(C)=C(C(=O)OC)C1c1ccccc1[N+](=O)[O-],98.9%,41.1%,–,–
C[C@@H]1[C@@H](NC(=O)c2cn3cc(Cl)ccc3n2)C[C@H]2C[C@@H]1C2(C)C,95.5%,102%,–,–
CC(C)CC(NCCc1ccccc1O)c1ccccn1 (configuration not stated),99.8%,78.8%,–,–
CN1CCC(Oc2nc(Nc3ccccc3)nc3[nH]cc(-c4cnn(C)c4)c23)CC1,89%,79%,–,–
CC(C)(C)Nc1ncc2nc(Nc3cccc(C(F)(F)F)c3)n(CC3CCNC3)c2n1 (configuration not stated),94.5%,91.5%,114%,3.65% (active)
C[C@]1(c2nc3c(C(N)=O)cccc3[nH]2)CCCN1,95.9%,93.8%,130%,87.6%
CC(C)Nc1ncc2nc(Nc3cc(Cl)cc(C(F)(F)F)c3)n(C3CCNCC3)c2n1,90.2%,69.2%,118%,4.67% (active)
COc1c(C)c2c(c(O)c1C/C=C(\C)CCC(=O)O)C(=O)OC2,102%,107%,88%,94.6%
CCN(CC)Cc1ccccc1CNc1ccnc2ccsc12,103%,28.1%,75.4%,5.38% (active)
Cc1c(O)cccc1C(=O)N[C@@H](CSc1ccccc1)[C@H](O)CN1C[C@H]2CCCC[C@H]2C[C@H]1C(=O)NC(C)(C)C,107%,105%,83.9%,88.2%
CC[C@H](C)[C@H]1O[C@]2(CC[C@@H]1C)C[C@@H]1C[C@@H](C/C=C(\C)[C@@H](O[C@H]3C[C@H](OC)[C@@H](O[C@H]4C[C@H](OC)[C@@H](O)[C@H](C)O4)[C@H](C)O3)[C@@H](C)/C=C/C=C3\CO[C@@H]4[C@H](O)C(C)=C[C@@H](C(=O)O1)[C@]34O)O2,90.2%,91.2%,95.8%,112%
CN(C)CCCN1c2ccccc2Sc2ccc(Cl)cc21,22.7%,7.45% (active),4.01% (active),3.82% (active)
COc1ccc(-c2nn3c(-c4ccco4)nnc3s2)cc1OC,104%,96%,97%,55.2%
COc1ccc(-n2nc(C)c3c2NC(=O)CC3c2ccccc2OCc2ccc(F)cc2)cc1 (configuration not stated),82.5%,77.9%,41.5%,52.4%
Cn1cc(CN2CCc3c(c(C(=O)NCc4nccs4)nn3Cc3ccccc3)C2)c2ccccc21,89.7%,101%,88.4%,32.5%
NC1CCc2nc(-c3cccnc3)nc(Nc3ccc(C(F)(F)F)cc3)c2C1 (configuration not stated),102%,13.8% (active),71.4%,5.34% (active)
Cc1ccc(C)c2sc(N(CCCn3ccnc3)C(=O)c3ccco3)nc12,38.5%,30%,5.97% (active),7.8% (active)
CC[C@H](C)[C@H]1O[C@]2(C=C[C@@H]1C)C[C@@H]1C[C@@H](C/C=C(\C)[C@@H](O[C@H]3C[C@H](OC)[C@@H](O[C@H]4C[C@H](OC)[C@H](NC(C)=O)[C@H](C)O4)[C@H](C)O3)[C@@H](C)/C=C/C=C3\CO[C@@H]4[C@H](O)C(C)=C[C@@H](C(=O)O1)[C@]34O)O2,101%,91.4%,74.9%,116%
